Values joined by “and” are separate entries in the source; they are usually repeats but may differ in a detail not shown here. Identical values can stand only once. More than one record can exist for a structure, and the calls need not agree. Active and inactive are the calls of the source. How the source made its calls: active means hit-call score of the fitted dose curve at least 0.9, where 1 is the maximum; inactive means score below 0.9.

A short description of the assay: ATG_NRF2_ARE_CIS: Attagene CIS-FACTORIAL HepG2 Assay for human Nuclear Factor Erythroid 2 Related Factor 2 (NFR2) response to Antioxidant Response Elements (ARE) (AID 2282992). The conditions noted are these: HepG2 Attagene ARE/NRF2 reporter, transcription factor activity; actives raise or lower the signal. On the procedure: ATG_CIS is a cell-based, multiplexed-readout assay that uses HepG2, a human liver cell line, with measurements taken at 24 hours after chemical dosing in a 24-well plate.ATG_NRF2_ARE_CIS is one of 52 assay component(s) measured or calculated from the ATG_CIS assay. It is designed to make measurements of mRNA induction, a form of inducible reporter, as detected with fluorescence intensity signals by Reverse transcription polymerase chain reaction (RT-PCR) and Capillary electrophoresis technology.Data from the assay component ATG_NRF2_ARE_CIS was analyzed into 1 assay endpoint. This assay endpoint, ATG_NRF2_ARE_CIS, was analyzed with bidirectional fitting relative to DMSO as the negative control and baseline of activity. Using a type of inducible reporter, measures of mRNA for gain or loss-of-signal activity can be used to understand the reporter gene at the transcription factor-level as they relate to the gene NFE2L2. Furthermore, this assay endpoint can be referred to as a primary readout, because this assay has produced multiple assay endpoints where this one serves a reporter gene function. To generalize the intended target to other relatable targets, this assay endpoint is annotated to the dna binding intended target family, where the subfamily is basic leucine zipper.
Human liver HepG2 cells are transiently transfected with multiple reporter transcription units (MRTUs) in 6-well plates using FuGene 6 reagent (Roche; 3 ml FuGene/1 mg DNA). The MRTU constructs are regulated by a cis-regulating element (promoter). […] A major difference between the CIS and TRANS system is that in CIS activities of endogenous TFs are measured, whereas the TRANS assay evaluates changes in activities of exogenous, chimeric NR-Gal4 proteins. […] At the end of 24 hour incubation, total RNA was isolated using TriZol reagent (Invitrogen). The isolated RNA is then reverse-transcribed using oligo(dT) primer and Mo-MLV reverse transcriptase (Invitrogen) with DNAse I (Ambion) treatment for 30 min. The one-tenth of the produced cDNA was amplified by PCR using Taq DNA polymerase (Invitrogen) and two reporter sequence-specific primers. The PCR products were fluorescently labeled by primer extension with 6-arboxyfluorescein (6-FAM) 5'-labeled reporter sequence-specific primer (2 min at 95 C, 20 s at 68 C and 10 min at 72 C) and these products were digested with 5U of HpaI (New England Biolabs) for 2h at 37 C. The fragments were purified using Qiaquick PCR columns (Qiagen), analyzed on an ABI 3130xL genetic analyzer (Applied Biosystems) with peak positions identified by using a set of X-rhodamine (ROX)-labeled MapMarker1000 molecular weight standards (BioVentures). The raw capillary electrophoresis data was processed using Attagraph software (Attagene).
Consider `Clc1ccc(C2(Cn3cncn3)CC(Br)CO2)c(Cl)c1` (stereo not given), for which the AC50 (usually the concentration giving half of the maximal activity seen) was 26.9 µM (active). For the molecule `CC(=O)C=C(C)C`, the call was inactive. Take `[O-][Cl+2]([O-])O`: the molecule was called inactive. Still for that read-out and setting: as for `CC12CC1(C)C(=O)N(c1cc(Cl)cc(Cl)c1)C2=O` (stereo not given), the entry is “inactive”; as for `Cl/C=C/Cl`, “inactive”. As to `Fc1ccc(C2(Cn3cncn3)OC2c2ccccc2Cl)cc1` (stereo not given), the AC50 is 44.7 µM (active).

`C[C@H]1CCCC(=O)CCC/C=C/c2cc(O)cc(O)c2C(=O)O1`: the molecule was called inactive. For `O=C(O)C(F)(F)C(F)(F)C(F)(F)C(F)(F)C(F)(F)C(F)(F)F`, the AC50 is 212 µM (active) and 219 µM (active); the molecule was called inactive. In the case of `CCC(C)c1cccc(C(C)CC)c1O` (stereo not given), the AC50 was 18 µM (active).

With `O=C/C=C/c1ccccc1`, the AC50 was 30.8 µM (active). Consider `O=C(Cl)c1ccc(Cl)cc1`, for which the call was inactive. Take `CC(=O)[O][Hg][c]1ccccc1`: the AC50 is 2.24 µM (active).

For `CC1(C)CCC(Cc2ccc(Cl)cc2)C1(O)Cn1cncn1` (stereo not given), the AC50 was 33.4 µM (active). Still for that read-out and setting: next, `CCOP(=S)(OCC)SCCS(=O)(=O)CC`: 19 µM (active).

With `NC(=S)Nc1ccccc1`, the outcome was inactive. As for `C=C(C)C#N`, the molecule was called inactive. `CN(C)P(=O)(N(C)C)N(C)C`: the outcome was inactive. On to `CCCCCCCCCl`, for which the outcome was inactive. `O=C(O)C(F)(F)C(F)(F)C(F)(F)C(F)(F)C(F)(F)C(F)(F)C(F)(F)C(F)(F)C(F)(F)C(F)(F)F`: the AC50 was 7.52 µM (active) and the call was inactive. Take `O=C(OC1CCCCC1)c1ccccc1C(=O)OC1CCCCC1`: the AC50 is 18.4 µM (active). Take `COC[C@H](C)N(C(=O)CCl)c1c(C)csc1C`: the molecule was called inactive. Regarding `C[C@]12CCC(=O)C[C@@H]1CC[C@@H]1[C@@H]2CC[C@]2(C)[C@@H](O)CC[C@@H]12`, the AC50 was 61.4 µM (active) and 57.3 µM (active); the molecule was classed as inactive.

Take `CN(C)N=O`: the outcome was inactive. The same measure, in the same setting: as for `COC(=O)Cc1ccccc1`, the entry is “inactive”. Take `CC(C)CCCCCCOC(=O)c1ccccc1C(=O)OCCCCCCC(C)C`: the call was inactive. Take `CC(C)(c1ccc(OCC2CO2)cc1)c1ccc(OCC2CO2)cc1` (stereo not given): the AC50 was 8.41 µM (active). The same measure, in the same setting: as for `O=C1C(Cl)=C(Cl)C(=O)c2ccccc21`, the figure is 2.2 µM (active).

For the molecule `CC(C)c1ccc(CO)cc1`, the molecule was classed as inactive.

Take `CCC1(c2ccc(N)cc2)CCC(=O)NC1=O` (stereo not given): the molecule was called inactive.

`C=C(C)C(=O)[O][Sn]([CH2]CCC)([CH2]CCC)[CH2]CCC`: the AC50 was 0.26 µM (active). In the case of `C=CC(=O)OCCCCCC(C)C`, the molecule was classed as inactive. Take `CCCCCCCCc1ccc(O)cc1`: the AC50 is 11.2 µM (active) and the molecule was classed as inactive. Consider `c1cc[c]([Hg][c]2ccccc2)cc1`, for which the result was inactive.

With `CC(C)c1cccc(C(C)C)c1O`, the call was inactive. In the case of `CCCCC(CC)CO[N+](=O)[O-]` (stereo not given), the AC50 was 167 µM (active). On to `COc1ccc(C=O)cc1OC`, for which the molecule was called inactive.
